Each structure is given as a SMILES string. Inconclusive results are not listed. A number with no mark means an inactive call. The call rests on the fitted dose curve; in most records, active means well fitted cell-killing curve with a large enough effect; inconclusive means small, poorly fitted or top-dose-only effect; inactive means flat fitted curve, though single readings scatter.

The first test can be described thus: Cell Viability - LYMP2-016 (AID 984).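 Further: cells exposed to compound for 24 hours at 37 °C; on the % scale 0 is the no-effect control and ±100 the full control effect; nearly all actives have a fitted effect of over 55% in size.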 The note with it: LYMP2-016 lymphoblastoid cell viability, qHTS; series mostly up to 92.2 µM; activity change, negative = cytotoxicity: at the top concentration. In a few lines: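 Cytotoxicity was scored by luminescent ATP content (CellTiter-Glo) after 24 h compound exposure at 37 C of a human lymphoblastoid line at 2500 cells/well. Concentration-response data were fitted to the Hill equation for AC50.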
In the case of `Oc1cccc(Cl)c1Cl`, the “activity change, negative = cytotoxicity” value is -7.94%.

Turning to `Nc1cccc2ccccc12`, the “activity change, negative = cytotoxicity” value is -17.4%.

For the compound `Cc1cnc[nH]1`, the “activity change, negative = cytotoxicity” value was 4.03%.

With `CN(C)N=O`, the “activity change, negative = cytotoxicity” value is 2.94%.

As to `COc1c(C(C)(C)C)cc([N+](=O)[O-])c(C)c1[N+](=O)[O-]`, the “activity change, negative = cytotoxicity” value is -2.79%.

Turning to `C=C(Cl)CCl`, the “activity change, negative = cytotoxicity” value is -3.06%.

With `ClCCOCOCCCl`, the “activity change, negative = cytotoxicity” value was -3.72%.

On to `CC12CC1(C)C(=O)N(c1cc(Cl)cc(Cl)c1)C2=O` (configuration not stated), for which the “activity change, negative = cytotoxicity” value is -7.73%.

In the case of `CC(C)(Cl)[N+](=O)[O-]`, the “activity change, negative = cytotoxicity” value was -2.09%.

`Cl/C=C/Cl`: the “activity change, negative = cytotoxicity” value is -3.79%.

For the compound `CCCCOCC1CO1` (configuration not stated), the “activity change, negative = cytotoxicity” value is -13.1%.

As for `C1CC2OC2CC1C1CO1` (configuration not stated), the “activity change, negative = cytotoxicity” value was 2.88%.

With `Brc1cccc(-c2ccccc2)c1`, the “activity change, negative = cytotoxicity” value is -3.02%.

In the case of `Oc1c(Cl)cccc1Cl`, the “activity change, negative = cytotoxicity” value is -4.47%.

As to `ClCCOCCCl`, the “activity change, negative = cytotoxicity” value is -2.67%.

For `CCNCC`, the “activity change, negative = cytotoxicity” value is -5.68%.

As to `CC(C)C#N`, the “activity change, negative = cytotoxicity” value was -3.43%.

Turning to `Cl/C=C\Cl`, the “activity change, negative = cytotoxicity” value is -1.31%.

With `c1ccc2c(c1)CCNC2`, the “activity change, negative = cytotoxicity” value is -6.28%.

Take `O=[N+]([O-])c1ccc(Cl)c(Cl)c1Cl`: the “activity change, negative = cytotoxicity” value was -1.27%.

On to `N#CCCC#N`, for which the “activity change, negative = cytotoxicity” value is -2.87%.

As to `Cc1ccccc1[N+](=O)[O-]`, the “activity change, negative = cytotoxicity” value is 1.48%.

Take `C=CC(=O)OCCN(C)C`: the “activity change, negative = cytotoxicity” value is -5.44%.

With `CC(C)(C)C(O)(CCc1ccc(Cl)cc1)Cn1cncn1` (configuration not stated), the “activity change, negative = cytotoxicity” value is -22.5%.

`N#CCCCCC#N`: the “activity change, negative = cytotoxicity” value was -3.15%.

Take `CCCCCC[N+](=O)[O-]`: the “activity change, negative = cytotoxicity” value was -0.0041%.

Regarding `COc1ccc(C=O)cc1`, the “activity change, negative = cytotoxicity” value is -3.32%.

Regarding `Nc1ccc(Cl)c(Cl)c1`, the “activity change, negative = cytotoxicity” value was -3.87%.

As for `CC(=O)[O-].CC(=O)[O-].CC(=O)[O-].[Cr+3]`, the “activity change, negative = cytotoxicity” value is -6.19%.

Take `CC(=O)CCC(C)=O`: the “activity change, negative = cytotoxicity” value is -0.707%.

Take `C=CC(=O)OCC(CC)CCCC` (configuration not stated): the “activity change, negative = cytotoxicity” value was -3.73%.

In the case of `CC(C#N)CCC#N` (configuration not stated), the “activity change, negative = cytotoxicity” value is 2.83%.

A further test in a line: Cell Viability - LYMP2-018 (AID 985).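 Further: compound exposure lasted 24 hr at 37 °C; plate controls were DMSO only for no effect and tetraoctylammonium bromide at 92 µM for full effect; nearly all actives have a fitted effect of over 50% in size.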 The note with it: LYMP2-018 lymphoblastoid cells, viability (qHTS); series mostly up to 92.2 µM; activity change, negative = cytotoxicity: at the top concentration. In a few lines:
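2500 cells/well; 5 hr 37 C; cmpd 24 hr 37 C, complete medium; CellTiter-Glo 30 min RT; luminescence. Tetraoctylammonium bromide positive control. AC50 via Hill fit.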
(In general: Quantitative high-throughput screening tests each substance at several concentrations.)
For the compound `CCC/C=N/O`, the “activity change, negative = cytotoxicity” value was -21.4%.

Regarding `Nc1cccc2ccccc12`, the “activity change, negative = cytotoxicity” value is -19.5%.

For the compound `Cc1cnc[nH]1`, the “activity change, negative = cytotoxicity” value is -14%.

Regarding `CN(C)N=O`, the “activity change, negative = cytotoxicity” value was -6.77%.

Turning to `COc1c(C(C)(C)C)cc([N+](=O)[O-])c(C)c1[N+](=O)[O-]`, the “activity change, negative = cytotoxicity” value is 1.15%.

Consider `C=C(Cl)CCl`, for which the “activity change, negative = cytotoxicity” value is -5.93%.

Regarding `ClCCOCOCCCl`, the “activity change, negative = cytotoxicity” value is -1.43%.

On to `CC12CC1(C)C(=O)N(c1cc(Cl)cc(Cl)c1)C2=O` (configuration not stated), for which the “activity change, negative = cytotoxicity” value was -13.6%.

With `CC(C)(Cl)[N+](=O)[O-]`, the “activity change, negative = cytotoxicity” value is -10.2%.

Take `Cl/C=C/Cl`: the “activity change, negative = cytotoxicity” value was -5.53%.

On to `CCCCOCC1CO1` (configuration not stated), for which the “activity change, negative = cytotoxicity” value is -8.16%.

As for `O=C(O)c1cccc(Cl)c1`, the “activity change, negative = cytotoxicity” value was -1.57%.

As for `C1CC2OC2CC1C1CO1` (configuration not stated), the “activity change, negative = cytotoxicity” value is -5.95%.

Turning to `Brc1cccc(-c2ccccc2)c1`, the “activity change, negative = cytotoxicity” value is -4.33%.

On to `ClCCOCCCl`, for which the “activity change, negative = cytotoxicity” value was -18.3%.

On to `CC(C)C#N`, for which the “activity change, negative = cytotoxicity” value is -23.9%.

As to `Cl/C=C\Cl`, the “activity change, negative = cytotoxicity” value is -5.83%.

`c1ccc2c(c1)CCNC2`: the “activity change, negative = cytotoxicity” value was -5.43%.

For the compound `CCBr`, the “activity change, negative = cytotoxicity” value is -8.14%.

In the case of `O=[N+]([O-])c1ccc(Cl)c(Cl)c1Cl`, the “activity change, negative = cytotoxicity” value was -15.4%.

Consider `N#CCCC#N`, for which the “activity change, negative = cytotoxicity” value is 6.76%.

On to `Cc1ccccc1[N+](=O)[O-]`, for which the “activity change, negative = cytotoxicity” value is -3.24%.

As to `OCCBr`, the “activity change, negative = cytotoxicity” value is -7.44%.

With `C=CC(=O)OCCN(C)C`, the “activity change, negative = cytotoxicity” value is -4.78%.

`CC(C)(C)C(O)(CCc1ccc(Cl)cc1)Cn1cncn1` (configuration not stated): the “activity change, negative = cytotoxicity” value is -19.1%.

Consider `CN=C=O`, for which the “activity change, negative = cytotoxicity” value is -1.22%.

In the case of `c1ccc(C2CO2)cc1` (configuration not stated), the “activity change, negative = cytotoxicity” value was 3.67%.

For the compound `CCCCCC[N+](=O)[O-]`, the “activity change, negative = cytotoxicity” value was -3.25%.

For `OCC(Cl)CCl` (configuration not stated), the “activity change, negative = cytotoxicity” value is -7.57%.

Turning to `COc1ccc(C=O)cc1`, the “activity change, negative = cytotoxicity” value was 0.4%.

Consider `Nc1ccc(Cl)c(Cl)c1`, for which the “activity change, negative = cytotoxicity” value was -8.93%.

Consider `CC(=O)[O-].CC(=O)[O-].CC(=O)[O-].[Cr+3]`, for which the “activity change, negative = cytotoxicity” value was -6.26%.

Turning to `CC(=O)CCC(C)=O`, the “activity change, negative = cytotoxicity” value was 0.265%.

Turning to `C=CC(=O)OCC(CC)CCCC` (configuration not stated), the “activity change, negative = cytotoxicity” value is -10.7%.

As for `CC(C#N)CCC#N` (configuration not stated), the “activity change, negative = cytotoxicity” value is -8.4%.

Values taken from PubChem BioAssay (NCATS).
